# Compound activity deposited in PubChem by several laboratories.
# This is a sample that favours compounds with a hit; in the whole collection about 1.3% have one here.
# PKA-R2B act: activators of PKA-R2B holoenzyme, primary screen, biochemical, fluorescence polarization, Cy5-IP20, human; activation, % at 11.4 µM; cAMP-dependent protein kinase catalytic subunit beta (Homo sapiens) + cAMP-dependent …; PKA-R2B holoenzyme dissociation; R2B truncated from residue 108, S112A mutant; 0% DMSO only, 100% 113 µM cGMP; actives 0.079% (n = 340,000);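 active means activation above a cutoff set at the mean over all compounds plus 3 SD, cut at about 18% in these data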;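 further: higher means more holoenzyme dissociation and a rise in polarization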
# Target sequence (P31323 whole entry, looked up, other chains not shown, the tested form may be a part): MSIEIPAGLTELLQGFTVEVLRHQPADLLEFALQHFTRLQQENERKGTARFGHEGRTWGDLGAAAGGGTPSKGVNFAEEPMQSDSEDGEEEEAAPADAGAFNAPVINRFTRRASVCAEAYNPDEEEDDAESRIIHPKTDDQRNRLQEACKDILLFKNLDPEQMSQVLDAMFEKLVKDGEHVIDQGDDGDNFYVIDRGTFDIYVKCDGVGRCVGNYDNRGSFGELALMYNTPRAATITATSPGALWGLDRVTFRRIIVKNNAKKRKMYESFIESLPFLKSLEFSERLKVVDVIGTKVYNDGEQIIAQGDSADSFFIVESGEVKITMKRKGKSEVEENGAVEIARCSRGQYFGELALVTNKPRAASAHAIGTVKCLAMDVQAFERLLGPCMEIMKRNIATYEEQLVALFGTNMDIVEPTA
# Rpn11 inh: Rpn11 (PSMD14) deubiquitinase inhibitors, primary screen, biochemical, fluorescence polarization, uHTS; actives 0.59% (n = 360,000); calls only at 20 µM; human 26S proteasome, Ub4-pepOG fluorescence polarization; 20S core pre-blocked with epoxomicin;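 active means inhibition at 20 µM, scaled to each plate's controls, above about 33%, limit read from the data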
# Neddyl block: inhibitors of cullin neddylation, primary screen, biochemical, TR-FRET, uHTS, NAE and Ubc12; inhibition, % at 25 µM; actives 0.58% (n = 360,000); AID 651699, 2012; in the data active means inhibition above about 36%
# PKA-R1A activ: activators of PKA-R1A holoenzyme, primary screen, biochemical, fluorescence polarization, Cy5-IP20, bovine R1A, mouse PKAc | cAMP-dependent protein kinase type I-alpha regulatory subunit (Bos taurus) + … | PKA-R1A dissociation; scaled: DMSO 0%, 113 µM cGMP 100% | activation, % at 11.4 µM | actives 0.083% (n = 340,000);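 active means percent activation above the mean of all tested compounds plus 3 SD, cut at about 19% in these data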;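 further: higher means more PKAc released from R1A so a rise in polarization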
# R2B FP artifact: fluorescence polarization artefacts, biochemical, artefact control for PKA-R2B activator project. shares compounds with PKA-R2B act. FP artifact counterscreen. activation, % at 11.4 µM. actives 6% (n = 270); in the data active means activation above about 20%;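 further: Cy5 labelled IP20 peptide probe with compound but no PKA protein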
# PKA-R2B act conf: activators of PKA-R2B holoenzyme, confirmation, biochemical, fluorescence polarization, human; shares compounds with PKA-R2B act; PKA-R2B complex, activation; activation, % at 11.4 µM; actives 9% (n = 270); in the data active means activation above about 19%
# Target sequence (P31323 whole entry, looked up): as the sequence (P31323 whole entry, looked up, other chains not shown, the tested form may be a part) above
# R1A FP artifact: FP signal interference without PKA proteins, confirmation, artefact control for PKA-R1A activator project, biochemical, fluorescence polarization, triplicate; Cy5-IP20 peptide alone, fluorescence polarization artifact counterscreen; activation, % at 11.4 µM; shares compounds with PKA-R1A activ; actives 7% (n = 280);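 active means mean activation over triplicate runs exceeds the adjusted cutoff derived for the parent primary screen, cut at about 19% in these data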;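 further: no PKA protein present so any polarization rise reflects compound interference; 0% = tracer peptide mix alone and 100% = mix with added PKA catalytic subunit; higher means stronger polarization artifact and likely false positive in parent screen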
# PKA-R1A act conf: activators of PKA-R1A holoenzyme, confirmation, biochemical, fluorescence polarization, Cy5-IP20, triplicate; shares compounds with PKA-R1A activ; PKA-R1A holoenzyme dissociation; activation, % at 11.4 µM; actives 9% (n = 280); AID 504800, 2011;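 active means mean activation over replicate wells exceeds the adjusted hit threshold taken from the earlier primary screen, cut at about 20% in these data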;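 further: 0% = holoenzyme mix with DMSO only and 100% = cGMP-activated control wells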
# Numbers without * were called inactive; i = inactive; / = no result given.
SMILES,PKA-R2B act,Rpn11 inh,Neddyl block,PKA-R1A activ,R1A FP artifact,PKA-R1A act conf,others
Cc1cc(=O)n2[nH]c(NCc3c(F)cccc3Cl)nc2n1,72*,i,12,60*,103*,100*,R2B FP artifact=103*;PKA-R2B act conf=93*
CCN(CC)c1ccc(C(=C2C=CC(=[N+](CC)CC)C=C2)c2ccc(S(=O)(=O)O)cc2S(=O)(=O)[O-])cc1,39*,i,-32,34*,49*,52*,R2B FP artifact=49*;PKA-R2B act conf=48*
CC1CCCN(CCC(=O)c2ccc(Br)cc2)C1 (stereo not drawn),-3,i,12,19*,3,-1,
COc1ccc(S(=O)(=O)NCC2CCCO2)cc1NC(=O)c1ccccc1F (stereo not drawn),0,i,33,9,/,/,
CC1=C/C(=C(/c2cc(C)c(O)c(Br)c2)c2ccccc2S(=O)(=O)O)C=C(Br)C1=O,28*,i,0,35*,51*,49*,R2B FP artifact=51*;PKA-R2B act conf=46*
O=[n+]1cc(-c2ccccc2)n([O-])c2c1CCCCC2,-3,i,6,6,/,/,
CC(=O)NS(=O)(=O)c1ccc(NC(=O)COc2ccc(C(=O)c3ccccc3)cc2)cc1,1,i,-9,1,/,/,
COc1ccccc1-c1c(-c2ccc(OCC(=O)NN)cc2O)n[nH]c1C(F)(F)F,1,i,5,8,/,/,
O=C(CNc1ccccc1)N/N=C/c1ccc([N+](=O)[O-])cc1,-11,i,-20,22*,-2,3,
Nc1ncnc2c1nc(Br)n2[C@@H]1O[C@@H]2COP(=O)(O)O[C@H]2[C@H]1O,107*,i,9,117*,-2,106*,R2B FP artifact=-2;PKA-R2B act conf=98*
CC(C)N1CCN(c2ccncc2S(=O)(=O)N2CCN(C)CC2)CC1,-5,i,-2,0,/,/,
CCCc1cc(=O)oc2cc(OCC(=O)NCCCN3CCOCC3)ccc12,4,i,18,-9,/,/,
Cc1cc(C)c2nc(NNC(=O)c3ccc(S(=O)(=O)N4CCc5ccccc5C4)cc3)sc2c1,-3,i,14,-10,/,/,
CC(NC(=O)NCCCn1ccnc1)(C(F)(F)F)C(F)(F)F,-4,i,-8,21*,0,2,
CC(C)C(=O)NNC(=O)c1cc2sccc2s1,-2,i,-9,23*,-1,2,
CCOC(=O)/C(=N/Nc1ccccc1)Sc1nnc(CCc2ccccc2)n1-c1ccccc1,-8,i,-6,6,/,/,
COc1ccc(C2C3=C(CC(C)(C)CC3=O)Nc3cc4c(cc32)OCO4)cc1 (stereo not drawn),-15,i,/,-14,/,/,
CN1CCN(C(=O)c2cc(Cl)ccc2NC(=O)c2ccc(Cl)cc2Cl)CC1,-8,i,6,-7,/,/,
Cn1ccc2ccc(C3=CC(=O)C[C@H](c4ccc(F)cc4)C3)cc21,-14,i,-20,3,/,/,
NC(=O)CC(NC(=O)Cc1ccc(Br)cc1)c1ccc(NCCc2ccc(F)cc2)c([N+](=O)[O-])c1 (stereo not drawn),-2,i,-42,12,/,/,
Clc1cccc(Cc2c(-c3cccc(Cl)c3)nc3ccc(Br)cn23)c1,/,i,i,/,/,/,
Cc1ccccc1CN1CCC(n2nccc2NC(=O)CCCc2ccccc2)CC1,-7,i,5,-13,/,/,
CN(C)c1ccc(/C=C(\C#N)C(=O)c2ccccc2)cc1,-5,/,-9,8,/,/,
O=C(N/N=C/c1ccccc1)c1cccc2ccccc12,-5,i,0,-7,/,/,
Cc1oc2ccc(OCc3c(F)cccc3Cl)cc2c1C(=O)O,27*,i,6,51*,45*,51*,R2B FP artifact=45*;PKA-R2B act conf=52*
SMILES,PKA-R2B act,Rpn11 inh,Neddyl block,PKA-R1A activ,R1A FP artifact,PKA-R1A act conf,others
O=C(CN1C(=O)c2cccnc2C1=O)c1ccccc1,10,i,-19,20*,-1,-2,
Cc1cc(C)c(C)c(S(=O)(=O)N2CCC(C(=O)NNC(=O)c3ccccc3O)CC2)c1C,46*,i,52*,47*,53*,45*,R2B FP artifact=53*;PKA-R2B act conf=44*
COc1ccc(C2c3cc(OC)c(OC)cc3CC3C(=O)OCC32)cc1OC (stereo not drawn),-3,i,-5,6,/,/,
COc1ccc(-c2ccc(CN3C(C)C(=O)N(Cc4cn(CCC5OCCO5)nn4)CCS3(=O)=O)cc2)cc1OC (stereo not drawn),-2,i,-1,-4,/,/,
CCOP1(=O)OCC2OC(n3cnc4c(N)ncnc43)C(O)C2O1 (stereo not drawn),91*,i,14,102*,3,76*,R2B FP artifact=3;PKA-R2B act conf=65*
CC(C)CCOc1ccc(C(=O)N2CCCC2C(=O)O)cc1 (stereo not drawn),-2,i,1,20*,3,2,
Cc1cc(NC(=O)c2ccc(Br)o2)ccc1NC(=O)c1ccco1,-1,i,2,19*,2,4,
CCOc1cc(CNC(=O)CN2C(=O)c3ccccc3S2(=O)=O)ccc1OC,-6,i,-6,19*,-1,0,
CN(C)c1ccc(C(=O)OCC(=O)Nc2ccc(S(N)(=O)=O)cc2)cc1,48*,i,28,46*,58*,63*,R2B FP artifact=58*;PKA-R2B act conf=59*
COc1ccc(S(=O)(=O)N(C)C)cc1NC(=O)c1ccc(OCC(=O)N2CCOCC2)c(OC)c1,-11,i,17,-1,/,/,
Cc1cc2oc(=O)cc(CSc3nc(N)cc(N)n3)c2cc1C(C)C,-2,i,-5,-3,/,/,
COc1ccc(S(=O)(=O)Nc2c(C)cccc2C)cc1-n1cnnn1,4,i,-1,19*,7,6,
Nc1nc2c(nc(Br)n2[C@@H]2O[C@@H]3COP(=O)(O)O[C@H]3[C@H]2O)c(=O)[nH]1,77*,i,-6,53*,0,50*,R2B FP artifact=0;PKA-R2B act conf=78*
Cc1c(C(=O)Nc2ccc(Oc3ccccc3)cc2)sc2nc3n(c(=O)c12)CCC3,1,i,-18,21*,-2,0,
O=C(OCC(=O)N1CCCc2ccccc21)c1cc(Br)ccc1O,-18,i,-135,-7,/,/,
